Data from PubChem BioAssay (NCI).
The panel holds about 83,000 compounds, 20% with a hit somewhere; the sample as a whole holds those more often.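 Single-dose data. Exposure time 48 hours. Values below 10 considered active.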 A number with no mark means an inactive call. Activity calls are given as the source filed them.

Columns and labels:
Assay in all cases: NCI-60 one-dose screen, 48 h (100 = growth as untreated, 0 = no growth, -100 = all killed)
Details in all cases: 10 µM unless noted
SR leukemia = system: SR leukemia
RPMI-8226 leukemia = system: RPMI-8226 leukemia
OVCAR-8 ovarian = system: OVCAR-8 ovarian
OVCAR-5 ovarian = system: OVCAR-5 ovarian
OVCAR-4 ovarian = system: OVCAR-4 ovarian
SK-OV-3 ovarian = system: SK-OV-3 ovarian
IGROV1 ovarian = system: IGROV1 ovarian
HS 578T breast = system: HS 578T breast
NCI/ADR-RES ovarian = system: NCI/ADR-RES ovarian
OVCAR-3 ovarian = system: OVCAR-3 ovarian

SMILES	growth (SR leukemia)	growth (RPMI-8226 leukemia)	growth (OVCAR-8 ovarian)	growth (OVCAR-5 ovarian)	growth (OVCAR-4 ovarian)	growth (SK-OV-3 ovarian)	growth (IGROV1 ovarian)	growth (HS 578T breast)	growth (NCI/ADR-RES ovarian)	growth (OVCAR-3 ovarian)
CCCC(=O)NC(c1cccnc1)c1cc(Cl)c2cccnc2c1O (centres undefined)	39.6%	30.7%	21.9%	55.6%	22.7%	44.4%	28.5%	17.3%	10.2%	
Cc1ccc(NC(=O)c2cc(/C=C/C(=O)NO)cc(C(F)(F)F)c2)cc1Nc1nccc(-c2cccnc2)n1	4.9% (active)	-13% (active)	-12.2% (active)	17.4%	23%	-38.3% (active)	2.46% (active)	-14.5% (active)	87.8%	
NC(=O)c1c(NC(=O)c2cccc(OC(F)(F)F)c2)sc2c1CCC(=O)C2	30%	6.56% (active)	53%	62.5%	13.8%		36.4%	40.4%	57.5%	
O=C1Nc2ccc(Cl)cc2/C1=C/c1ccc(OCc2ccc(Br)cc2F)cc1	97.2%	95.8%	99.8%	101%	100%	98%	104%	102%	98.2%	
COc1ccc(OC)c(NC2=C(Cl)C(=O)C(C)=C(C)C2=O)c1	96.5%	65.9%	95.6%	109%	55.5%		89.6%	92.8%	96.8%	92.3%
CCC(C)[C@H]1OC(=O)[C@H](C(C)C)N(C)C(=O)[C@@H](C(C)C)OC(=O)[C@H](C(C)C)N(C)C(=O)[C@@H](C(C)CC)OC(=O)[C@H](C(C)C)N(C)C1=O (some centres undefined)	7.44% (active)	-19.5% (active)	11.6%	13.4%	10.5%	-15.3% (active)	25.8%	32.9%	2.47% (active)	
O=C1c2cc(Br)ccc2-n2c1nc1cc(Br)ccc1c2=O	65.8%	75.8%	78.3%	90.8%	64.7%		59.8%	96.1%	84.2%	47.3%
C/C(=C(/c1ccc(O)cc1)c1ccc(OCCN(C)C)cc1)c1ccc(Cl)cc1	-3.2% (active)	-8.72% (active)	62.1%	66.6%	66.9%	83%	58.1%	46.8%	61.8%	
CCOC(=O)c1nn(-c2ccccc2)c(=O)c2c(N)c(C#N)c(-c3cccs3)cc12	96%	74.4%	54.5%	88.8%	36.7%		64%	32.9%	59.8%	109%
C/C(=C(/c1ccc(O)cc1)c1ccc(OCCN2CCCCCC2)cc1)c1ccccc1	-24% (active)	2.14% (active)	69.2%	63.3%	68.4%	76.1%	61.9%	44.3%	65.6%	
Cc1ccc(NC(=O)N[C@@H](Cc2cc(F)cc(F)c2)C(=O)NC2C(=O)N3CCC[C@H]3C(=O)N3CCCC[C@H]3C(=O)N[C@@H](C)C(=O)N3C[C@H](C)C[C@H]3C(=O)O[C@H]2C)c(F)c1 (some centres undefined)	30.6%	11.6%	21.6%	36.3%		23.9%	47.5%	28.9%	20.1%	
Cn1cc(-c2nn3cc(-c4ccncc4)nc3s2)c2cc(Cl)ccc21	-4.53% (active)	19.5%	14.6%	66.8%		89.5%	17.2%	49.8%	32.4%	
Oc1ccc(CSc2nnc(-c3ccc(Oc4ccccc4)cc3)o2)c2cccnc12	32.2%	23.5%	24.2%	48.3%		22%	26.1%	10.4%	12.6%	-28.7% (active)
COc1cc([C@H]2OC[C@H]3[C@@H]2CO[C@@H]3c2ccc(O)c(OC)c2)ccc1O	67.3%	72.1%	84.2%	86.6%		69%	69.9%	107%	85.7%	96.8%
CCCC(=O)NC(c1cccnc1)c1cc(C(C)=O)c2cccnc2c1O (centres undefined)	52.5%	38.2%	21.7%	40%		31.9%	36.7%	69.6%	30.4%	17.1%
O=C1c2c(c3c4cc(Br)ccc4[nH]c3c3ccc4ccccc4c23)C(=O)N1CCN1CCNCC1	-14.3% (active)	-9.87% (active)	57.3%	113%		93.6%	68.5%	115%		
CN(C)c1ccc(/C=N/Nc2nc(N/N=C/c3ccc(N(C)C)cc3)nc(N3CCOCC3)n2)cc1	-13.1% (active)		99%	110%	104%	110%	94.6%	97.6%		109%
CCN1C(=O)N(CC)C2C1NN=C1SC(c3ccccc3)=CC(=O)N12 (centres undefined)	16.2%	4.35% (active)	18.2%	29.1%		42.2%	41.4%	3.22% (active)	19.2%	
Oc1ccc(CSc2nnc(-c3cnccn3)o2)c2cccnc12	20.5%	7.74% (active)	15.1%	36.9%		9.11% (active)	23.4%	19%		11.9%
Cc1cccc(NC(c2cc3cccc4ccc5cccc2c5c43)c2nnnn2C(C)(C)C)c1C (centres undefined)	86.3%	86.9%	92.8%	87%		77.4%	73.6%	88%	89.4%	
CN(C)C(=O)C1=NC(CO)C(=O)N(c2ccc(Cl)cc2)N1 (centres undefined)	107%	101%	104%	96.5%		114%	101%	104%	104%	110%
COc1ccc(CN2C(=O)/C(=C/c3nc(CO)cs3)SC2=S)cc1	33.8%		96.7%	107%	107%	109%	89.9%	101%	97.8%	80.8%
CC1(C)CC[C@]2(C(=O)O)CC[C@]3(C)C(=CCC4[C@@]5(C)C[C@@H](O)[C@@H]6OC(c7ccccc7O)OC[C@@]6(C)C5CC[C@]43C)C2C1 (some centres undefined)	53.3%	55.4%	53.1%	103%		80%	57.2%	80.6%	34.6%	47.4%
CC(c1ccccc1)N1C(=O)/C(=C/c2csc(C#N)n2)SC1=S (centres undefined)	48.9%	41.8%	93.4%	107%		108%	90.9%	103%	97.5%	55.5%
CNC(=O)c1cc(Oc2ccc3nc(NC(=O)c4ccc(CN5CCN(C)CC5)c(C(F)(F)F)c4)sc3c2)ccn1	-4.18% (active)	19.6%	73.8%	80.7%		87.1%	80.1%	52.9%	78%	
C#C[C@]1(O)CC[C@H]2[C@@H]3CC=C4c5sc(-c6ccccn6)nc5CC[C@]4(C)[C@H]3CC[C@@]21C	29.3%		91.8%	94.2%	98.6%	76.8%	88.9%	14.4%		88%
COc1ccc(OC)c([C@H]2c3[nH]c4ccccc4c3C[C@H]3C(=O)N(CCCCCCC(=O)NO)CC(=O)N23)c1	36.7%	60.4%	73.9%	100%		86.2%	71.6%	93.5%	99.5%	76.3%
O=C(Nc1ccc(-c2nc(-c3cccc(O)c3)c(-c3ccnc(Br)c3)[nH]2)cc1)c1ccccc1	-15.2% (active)		24.3%	57.7%	35%	-5.97% (active)	25.6%	-24.1% (active)	57.6%	31.6%
CCOC(=O)c1ccc(N/C=C/C(=O)c2ccccc2)cc1	87.8%	100%	102%	101%		113%	110%	113%	103%	
